Screens from PubChem.
Compounds with a hit are over-represented: about 7.5% of the library has one in this group of screens.
FBPA Giardia inh – Giardia lamblia aldolase inhibition | purified Giardia FBPA | AID 2451 | hit rate 0.71% among 290,000 | Potency, µM (doses to about 59.6 µM), without a hit: at the top dose activity, negative = inhibition, hits mostly inhibitors; note: potency is the fitted concentration of half-maximal effect; nearly all actives have a fitted effect of over 55% in size
Target sequence (A8B2U2 whole entry, looked up): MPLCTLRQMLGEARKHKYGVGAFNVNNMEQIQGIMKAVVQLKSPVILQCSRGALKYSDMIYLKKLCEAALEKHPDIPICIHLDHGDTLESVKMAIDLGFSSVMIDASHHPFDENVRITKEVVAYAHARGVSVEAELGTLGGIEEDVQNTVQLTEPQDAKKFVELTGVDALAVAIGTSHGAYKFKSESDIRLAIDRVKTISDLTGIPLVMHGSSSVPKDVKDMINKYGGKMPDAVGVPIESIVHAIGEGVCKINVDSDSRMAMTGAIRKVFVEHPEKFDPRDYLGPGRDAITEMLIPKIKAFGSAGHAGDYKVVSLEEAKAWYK
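Giardia FBPA (40 nM reagent) was preincubated 10 min at RT with compound (up to 57.5 uM final), then substrate plus GAPDH/TPI/NAD/arsenate coupling system with diaphorase/resazurin was added; resorufin fluorescence (525/598 nm) was read after 20 min.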
VACV Venus inh – vaccinia inhibition (Venus reporter); hit rate 0.46% among 330,000; Potency, µM (top dose mostly 36.5 µM), without a hit: top-dose activity change, negative = inhibition, usual class: inhibitors; Vaccinia virus Venus reporter expression, fluorescence; AID 720580; calls by dose curve; tested in A549 cells; note: potency is the fitted concentration of half-maximal effect; nearly all actives have a fitted effect of over 30% in size
HCV inh – blocks hepatitis C virus; hit rate 3.4% among 340,000; Huh7.5.1 HCVcc-Cre infection, luciferase reporter, 44 h; Potency, µM (top dose mostly 41.8 µM), for the others: at the highest dose activity change, negative = inhibition, most hits filed as inhibitors; note: potency is the fitted concentration of half-maximal effect
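Compounds are dispensed onto cells plated 4 h earlier at 1,000 per well, with HCVcc-Cre virus (about 0.5 moi) added next. Following 44 h of culture, luminescent signal is measured for 15 sec after 15 min with substrate at room temperature.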
VACV mCherry inh – inhibitors of vaccinia virus infection (mCherry reporter signal); Vaccinia virus mCherry reporter infection, fluorescence; Potency, µM (highest dose often 36.5 µM), for inactives: at the highest dose activity change, negative = inhibition, usual class: inhibitors; hit rate 0.63% among 310,000; AID 720579; calls by dose curve; tested in A549 cells; note: potency is the fitted concentration of half-maximal effect; nearly all actives have a fitted effect of over 35% in size
HCMV inh – human cytomegalovirus inhibition | HFF cells, HCMV-luciferase reporter, 72 h; hits give low values | activity change, negative = inhibition, % at 57.5 µM | hit rate 4.5% among 410,000; in the data active = activity change below about -60%; inconclusive = no clear call, values can overlap the other calls; inactive = above about -39%
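Screen run at 2 compound doses on HFFs infected with reporter HCMV, MOI 1 PFU/cell. Luciferase activity from cell lysates at 72 h post infection gave inhibition relative to buffer-only and Salinomycin wells.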
FMDV antiviral – foot and mouth disease virus antiviral activity | Potency, µM (top dose mostly 57.9 µM), without a hit: at the top dose activity change, negative = inhibition, usual class: inhibitors | FMDV antiviral cell-based qHTS | hit rate 1.2% among 410,000 | AID 1159524; calls by dose curve; tested in HEK293T cells; note: read-out not given here; potency is the fitted concentration of half-maximal effect; nearly all actives have a fitted effect of over 45% in size
Active calls of the source: *; i = inactive; ? = inconclusive; / = no result given; [ ] = dose if it differs, or a comment. Unless noted, calls come from the whole dose curve; as a rule, active = well fitted curve in the direction sought with a large enough effect; inconclusive = small, poorly fitted or top-dose-only effect, or another doubt; inactive = no such curve, though single readings can be large; an effect the other way counts as inactive or inconclusive. % is set by controls: 0 for no effect and ±100 for the full control effect.

SMILES	FBPA Giardia inh	VACV Venus inh	HCV inh	VACV mCherry inh	HCMV inh	FMDV antiviral
CCn1cc(C2=NOC(C(=O)Nc3cccc(C(C)=O)c3)C2)c(C)n1 (stereo not given)	11%	/	6.3µM*	/	-64*	?
Cc1ccc(CN=C(N)Nc2nc(C)cc(C)n2)cc1	-4%	?	16µM*	?	-80*	-24%
CCOCCCNC(=O)C(c1ccc(C)cc1)N(Cc1ccc2c(c1)OCO2)C(=O)c1ccc(NC(C)=O)cc1 (stereo not given)	/	-8%	/	-3%	-1	-19%
COc1ccccc1C1c2ccc3ccccc3c2Oc2ncn(CCN(C)C)c(=N)c21 (stereo not given)	-1%	?	13µM*	-20%	-101*	-31%
CCn1nc([N+](=O)[O-])c(C(C#N)c2nc3cc(C(F)(F)F)ccc3s2)c(Cl)c1=O (stereo not given)	2%	/	11µM*	/	?	2µM*
COC(=O)C1=CN(c2ccc(C)cc2)C(N)=C(C#N)C1c1ccc(OC)cc1 (stereo not given)	/	?	/	-7%	-27	?
COCCc1ccc(OC2(C)CCN(Cc3ccc(OC)c4ccccc34)C2)cc1 (stereo not given)	/	-9%	/	1%	0	-15%
CC1CN=C(c2ccc(Cl)cc2)c2c3ccc(C(F)(F)F)cc3nn21 (stereo not given)	/	/	/	/	47	/
CS(=O)(=O)N(CC(=O)N1CCCC1)c1ccc(Cl)cc1Cl	3%	-7%	2.8µM*	-15%	-28	-6%
COc1cc2nc(CN(CCO)C3CS(=O)(=O)CC3O)nc(N3CCCCC3)c2cc1OC (stereo not given)	/	-11%	/	-12%	/	-3%
COc1cccc(CNC(=O)c2cc(-c3cccs3)nc3ccccc23)c1	/	-6%	/	-14%	14	-19%
O=C(NN=Cc1ccc(N(CCCl)CCCl)cc1)C(=O)c1c[nH]c2ccccc12	/	-13%	?	-22%	-21	2%
O=C(NCc1ccccc1)N[C@H]1CC[C@@]23CCCN2C(=O)CCC[C@H]3C1Cc1ccccc1 (stereo not given in full)	/	/	/	/	1	/
CCNc1ncc2nc(-c3ccc(Cl)cc3)c(=O)n(-c3ccccc3)c2n1	-3%	/	/	/	/	11%
O=c1c2ccccc2sn1-c1ccc(Cl)cc1Cl	/	-28%	/	-1%	-95*	-23%
COC(=O)[C@]12C[C@H](CC(=O)NCc3cccs3)C(=O)N(Cc3ccc4c(c3)OCO4)C1=C[C@H](COCc1ccccc1)O[C@@H]2C	/	/	/	/	-22	/
CN(C)c1ccc(/C=C/c2cc(/C=C/c3ccc(N(C)C)cc3)c3ccccc3n2)cc1	/	61%	/	-13%	/	/
CCC(C(=O)NCc1ccc(OC)c(OC)c1)n1nc(C)c2c(C)n(-c3ccc(C)cc3)nc2c1=O (stereo not given)	/	?	/	-8%	-74*	?
COc1ccc(CNC(=O)C(C)n2ccc3cc(S(=O)(=O)N4CCCCCC4)ccc32)cc1 (stereo not given)	-5%	-13%[7.34 µM]	6.3µM*	-5%[7.34 µM]	-9	-21%
CCCCNC(=O)Cn1c(=O)cc(C)c2c(C)nn(-c3ccc(CC)cc3)c21	/	-1%	/	i	26	-15%
COc1cc(NC(=O)c2cnc(N)o2)cc(C(=O)Nc2cccc(C(F)(F)F)c2)c1	0%	?	?	-26%	?	18µM*
CC1=C(C(=O)OCc2ccc3c(c2)OCO3)C(c2ccccc2)NC(=O)N1 (stereo not given)	1%	?	?	-29%	-92*	/
CS(=O)(=O)c1ncc(Cl)c(C(=O)Nc2c(C(=O)Nc3ccccc3)oc3ccccc23)n1	/	?	/	?	5	28µM*
CCOc1ccc(NC(=O)c2ccccn2)cc1	0%	-5%	2%	i	?	3.2µM*
COc1ccc(CN(C(=O)CSc2nnc(-c3c[nH]c4ccccc34)o2)c2ccc(F)cc2)cc1OC	0%	10µM*	5µM*	10µM*	-70*	?
COCCn1c(-c2ccc(Br)cc2)csc1=Nc1cccnc1	-3%	?	?	?	-37	32µM*
C=CCc1ccc(OCC(O)CN2CCC(Cc3ccccc3)CC2)c(OC)c1 (stereo not given)	-7%	?	6.3µM*	/	30	-18%
